# Bioassay records: PubChem, National Center for Advancing Translational Sciences (NCATS)
# TDP1 cell noCPT: qHTS for Inhibitors of human tyrosyl-DNA phosphodiesterase 1 (TDP1): qHTS in cells in absence of CPT; DT40 Tdp1-/- hTDP1 cells, no CPT, ATP luminescence, 48 h; actives 15% (n = 420,000); Potency, µM (doses to about 46.2 µM), hits mostly inhibitors; further: nearly all actives have a fitted effect of over 55% in size
#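 Cells were dispensed at 400 per well, compounds added by pin tool, plates incubated ≥48 hr at 37 °C, then CellTiter-Glo added for 30 min at room temperature before luminescence reading. Line: DT40 Tdp1-/- complemented with hTDP1; camptothecin omitted.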
# TGFb inhibitor: qHTS for Inhibitors of TGF-b; Potency, µM (series often up to 46.1 µM), usual class: inhibitors; AID 588855, 2011; HepG2 CAGA-GFP TGF-b/SMAD3 reporter, GFP fluorescence, 18 h; TGF-beta stimulated, 500 pg/mL final; actives 1.2% (n = 410,000); further: nearly all actives have a fitted effect of over 65% in size
#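 Per well, imaged GFP fluorescence of HEPG2 CAGA-GFP cells gives the signal; cells get compound, then TGF-beta (500 pg/mL final), 18 h at 37 degrees C; %Activity versus -TGF-beta and +DMSO controls.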
# IL-1B inflam inh: qHTS for Inhibitors of Inflammasome Signaling: IL-1-beta AlphaLISA Primary Screen; THP-1 LPS/ATP IL-1B secretion, AlphaLISA, 16 h; hits give low values; activity change, % at 57.5 µM; actives 4.7% (n = 360,000); AID 743279, 2014; in the data active means activity change below about -50%; inconclusive means mostly about -30% to -49%
#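 Secreted IL-1B measured by AlphaLISA bead assay after 16 h compound exposure of THP-1 cells; compounds (final up to 57.5 uM) added 1 h before LPS (250 ng/mL) and ATP (1.25 mM) stimulation; lower signal means less secretion.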
# TDP1 block: qHTS Assay for Inhibitors of Tyrosyl-DNA Phosphodiesterase (TDP1); Tyrosyl-DNA phosphodiesterase 1 (Homo sapiens), Q9NUW8; recombinant TDP1, AlphaScreen DNA substrate cleavage; Potency, µM (series often up to 130 µM), usual class: inhibitors; actives 0.28% (n = 350,000); AID 485290, 2010; further: nearly all actives have a fitted effect of over 40% in size
# Target sequence (Q9NUW8 whole entry, looked up): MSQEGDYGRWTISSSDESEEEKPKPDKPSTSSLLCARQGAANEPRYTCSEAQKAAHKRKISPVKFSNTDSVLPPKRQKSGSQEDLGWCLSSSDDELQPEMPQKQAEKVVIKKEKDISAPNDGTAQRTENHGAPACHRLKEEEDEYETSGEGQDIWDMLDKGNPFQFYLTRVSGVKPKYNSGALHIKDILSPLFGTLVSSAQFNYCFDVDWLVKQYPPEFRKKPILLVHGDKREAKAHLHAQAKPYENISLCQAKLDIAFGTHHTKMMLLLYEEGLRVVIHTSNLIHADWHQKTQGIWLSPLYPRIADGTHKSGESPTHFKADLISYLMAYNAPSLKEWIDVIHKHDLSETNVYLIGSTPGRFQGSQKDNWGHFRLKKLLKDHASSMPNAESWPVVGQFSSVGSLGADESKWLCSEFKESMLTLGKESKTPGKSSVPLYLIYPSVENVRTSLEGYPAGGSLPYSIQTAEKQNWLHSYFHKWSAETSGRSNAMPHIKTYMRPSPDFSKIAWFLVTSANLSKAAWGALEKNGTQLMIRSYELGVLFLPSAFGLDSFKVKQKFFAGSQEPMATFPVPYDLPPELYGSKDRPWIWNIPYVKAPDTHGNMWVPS
#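 Compounds were preincubated with Tdp1 (1 nM final) for 15 min at room temperature before substrate (15 nM final) started a 5 min reaction; beads (10 ug/ml final) were then added for 10 min before AlphaScreen detection.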
# HepG2 tox: qHTS for Inhibitors of TGF-b: Cytotox Counterscreen; HepG2 CAGA-GFP viability, ATP luminescence, 18 h; Potency, µM (top dose mostly 46.1 µM), most hits filed as cytotoxic; actives 0.76% (n = 410,000); AID 588856, 2011
#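 CellTiter-Glo luminescence gave cytotoxicity after 18 hours at 37 degrees C. The cells were HepG2 CAGA-GFP in 1% FBS DMEM, stimulated with 500 pg/mL TGF-beta after compound addition. %Activity was normalised to no-cell wells (complete cell-killing) and DMSO (no toxicity), and curves were fitted and classified.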
# DT40 TDP1 CPT: qHTS for Inhibitors of human tyrosyl-DNA phosphodiesterase 1 (TDP1): qHTS in cells in presence of CPT; chicken DT40 Tdp1-/-;hTDP1 cells + 20 nM CPT, ATP luminescence, 48 h; Potency, µM (doses to about 46.2 µM), most hits filed as inhibitors; actives 12% (n = 420,000); AID 686979, 2013; further: nearly all actives have a fitted effect of over 55% in size
#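 Chicken DT40 Tdp1-/- cells complemented with human TDP1, 400 cells/well, exposed to compounds plus 20 nM camptothecin for at least 48 h at 37 C; viability read as ATP content by CellTiter-Glo luminescence.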
# A number is an active result; . = inactive; ? = inconclusive; / = no result given; [ ] = another dose, or the depositor's remark. Hits are enriched below; roughly 19% of the tested compounds scored in any of these assays. Unless noted, the call rests on the fitted dose curve; in most records, active means well fitted curve in the direction sought with a large enough effect; inconclusive means small, poorly fitted or top-dose-only effect, or another doubt; inactive means no such curve, though single readings can be large; an effect the other way counts as inactive or inconclusive.
SMILES,TDP1 cell noCPT,TGFb inhibitor,IL-1B inflam inh,TDP1 block,HepG2 tox,DT40 TDP1 CPT
CO/N=C(/C(=O)NC1C(=O)N2C(C(=O)O)=C(COC(N)=O)CSC12)c1ccco1 (stereo not drawn),.,/,/,22µM,/,.
C#Cc1ccc(NC(=O)C2(C)CCN2C(=O)CC(c2ccccc2)c2ccccc2)cc1 (stereo not drawn),?,.,.,/,.,16.4µM
COc1ccc(OCc2cc(C(=O)N(Cc3nccn3C)C(C)C)no2)c2ccccc12,12µM,?,.,.,.,21µM
CC1Cc2[nH]c(=S)[nH]c(=O)c2C(c2ccc(C(C)C)cc2)O1 (stereo not drawn),.,/,.,/,/,.
Cc1ccc(-c2nnc(Nc3ccc(C(N)=O)cc3)c3ccccc23)cc1S(N)(=O)=O,.,.,/,.,.,.
CCOC(=O)c1c(C)[nH]c(C(=O)OC(C(=O)N(C)C)c2ccccc2)c1C (stereo not drawn),10µM,.,/,/,.,10µM
Cc1ccc(Sc2c(C)nn(C(C)(C)C)c2OC(=O)CC(C)C)cc1,?,.,/,.,.,?
CC(C)Cn1c2c(c(O)c(C(=O)Nn3c(Cc4ccccc4)nc4ccccc4c3=O)c1=O)CCCC2,3.66µM,.,.,.,.,5.17µM
COc1cc(C(=O)OCC(C)=O)c([N+](=O)[O-])cc1OC,.,.,.,.,.,.
Cc1ccccc1N(CC(=O)NC1CCCC1)C(=O)c1oc(C(C)(C)C)cc1C,14µM,.,?,.,.,16µM
Cc1ccc(C)n1-c1ccc(C(=O)Nc2ccccc2)cc1,25.9µM,.,-64.6,.,.,?
C/C(=N\NC(=O)c1ccc(NS(=O)(=O)c2cccs2)cc1)c1ccc(C(C)(C)C)cc1,9.2µM,.,.,.,.,7.3µM
COc1cc(Cn2c3ccc(NC(=O)CC(C)C(F)(F)F)cc3c(=O)n2C)ccc1F (stereo not drawn),16.4µM,.,.,/,.,?
COc1ccc([C@H]2C[C@@H](O)[C@H](n3cc(C4CC4)nn3)CN2C(=O)c2cccs2)cc1,?,.,.,/,.,.
O=C(NCc1ccccc1)Nc1cccn(Cc2ccccc2Cl)c1=O,?,.,.,.,.,?
Cc1cc(N=Cc2c(O)n(-c3cccc(Cl)c3)c(=O)c3ccccc23)no1,20.6µM,.,.,.,.,11.6µM
CCC1CCCCN1C(=O)CSc1n[nH]c(-c2ccccc2)n1 (stereo not drawn),?,?,/,.,.,?
COC(=O)CSc1nnc(-c2cccc(O)c2)o1,.,.,/,.,.,.
Cc1cccc(C)c1Nc1c(-c2ccccn2)nc2ccccn12,6.5µM,?,.,.,.,6.5µM
CN1N=C(/C=C/c2ccccc2)CCC1=O,.,.,.,.,.,.
CC1Cc2ccccc2N1C1=NS(=O)(=O)c2ccccc21 (stereo not drawn),.,.,.,.,.,.
O=C1N(C2CCCC2)C[C@@H]2C[C@@H](c3cn[nH]c3-c3ccc(Cl)cc3)N3CCC[C@@]123,?,?,-64,.,.,?
O=C(c1ccco1)N1CCN(c2ccc(Cl)c(Cl)c2)CC1,15µM,.,?,/,.,21µM
CCn1c(C)c(C)c2cc(C(=O)Nc3cccc(Cl)c3)ccc21,18µM,.,?,.,.,?
COc1ccc(C)cc1NC(=O)Cn1c(=O)ccc2cc(S(=O)(=O)N3CCCC3)ccc21,21µM,?,/,.,.,21µM
SMILES,TDP1 cell noCPT,TGFb inhibitor,IL-1B inflam inh,TDP1 block,HepG2 tox,DT40 TDP1 CPT
Cc1ccc(Cn2ccc(NC(=O)c3cc(-c4ccc(Cl)cc4)on3)n2)cc1,.,.,.,.,.,.
COc1cc2c(cc1OC)C(COc1cc(C)cc(C)c1)N(C(=O)C(C)(C)C)CC2 (stereo not drawn),25.9µM,?,/,.,.,?
Cc1ccc2c(c1)c1c3n2CCN(C(=O)c2ccc(C(F)(F)F)cc2)C3CCC1 (stereo not drawn),/,.,/,.,.,/
C=CCC[C@@H](Cc1ccc(F)cc1)C(=O)O[C@H](CNC(=O)[C@@H](CC=C)CC(=O)N[C@H](CO)Cc1ccccc1)c1ccccc1,?,?,.,.,.,.
COc1ccc(CN2CCCC(CNC(=O)c3ccc(F)cc3)C2)c(C)c1C (stereo not drawn),?,.,.,.,7.94µM,.
CCCn1c(=O)c(C)cn2nc(N)nc12,.,/,/,.,/,.
Cc1ncc([N+](=O)[O-])n1CC(=O)Nc1ccc(F)cc1,.,.,.,/,.,.
Cc1cc(Nc2cc(Cl)ccc2C)n2nc(Cc3ccccc3)nc2n1,?,.,/,.,.,?
CN(CCCc1cnc[nH]1)C(=S)NCCCN(Cc1ccc(Cl)cc1)c1ccc(Br)cn1,?,7.08µM,/,/,.,?
COc1ccccc1NC(=O)C1=C(C)Nc2c(C(=O)Nc3ccc(C)cc3)cnn2C1c1cccc(OC)c1OC (stereo not drawn),?,.,/,.,.,?
Cc1cccc(C)c1NC(=O)NNC(=O)c1cc(C(C)(C)C)nn1Cc1ccccc1,?,?,.,.,.,.
C/C(Cn1nc([N+](=O)[O-])cc1C)=N\NC(=O)c1cccc(Br)c1,.,?,.,.,.,.
